Hits are enriched below; roughly 3.8% of the tested compounds scored in any of these assays.
HSF-1 act: increases HSF-1 driven luciferase reporter signal | NIH3T3-HGL HSF-1 luciferase reporter, MG132, 8 h; 100% = twice DMSO control signal | activation, % at 9 µM | 300,000 compounds, 1.7% hits | AID 504408;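 active = mean replicate activation of at least 50% with a set share of replicates each reaching 50%; inconclusive = only one of those two conditions met; inactive = mean below 50% and too few replicates reaching it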
MITF act: increases MITF-driven TRPM1 promoter luciferase signal; activation, % at 12.5 µM; 300,000 compounds, 0.75% hits; SK-MEL-5 TRPM1-promoter luciferase, 24 h; % of positive control, neutral wells = 0;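 active = mean activation of at least 80% with every replicate also reaching 80%; inconclusive = mean reaches 80% but some replicate falls short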
Wnt bcat act: Wnt/beta-catenin pathway activation | Wnt/beta-catenin reporter cell assay, activator, plate reader | AID 743398 | activation, % at 9.35 µM | 300,000 compounds, 1.2% hits; in the data active = activation above about 30%, passing the limit was not always enough; inconclusive = no clear call, values can overlap the other calls
esBAF inh: inhibitors of esBAF chromatin remodeling in mouse ES cells | reporter increase, % at 12.5 µM | 350,000 compounds, 2% hits | AID 602393 | Bmi1-luciferase knock-in reporter, 24 h; 100% = twice the neutral-well signal; in the data active = activation above about 40%; inconclusive = no clear call, values can overlap the other calls;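 note: a rise in the Bmi1 reporter signal indicates esBAF inhibition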
HSF1 inhib: HSF1 inhibition; activity change, negative = inhibition, % at 7.5 µM (by protocol); NIH3T3-HGL HSE-luciferase, MG132-induced, luminescence 8 h; stronger effect = lower value; 300,000 compounds, 0.77% hits;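 active = more than half of replicate wells show activity change below -50%, luminescence cut by over half; inconclusive = some wells, but at most half, below -50%; inactive = no replicate well below -50%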;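 note: luciferase reports HSF-1 transcriptional activity via heat shock element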
Of the large screens only hits and unclear results are named; the others gave an inactive call.

O=C(C[C@@H]1C[C@H]2c3cc(NS(=O)(=O)c4ccc(F)cc4)ccc3O[C@H]2[C@@H](CO)O1)NCC1CC1	none (no result: HSF-1 act, MITF act, Wnt bcat act, HSF1 inhib)
O=C(Nc1ccccc1N1CCOCC1)c1ccc(N2CCOCC2)c([N+](=O)[O-])c1	none (no result: esBAF inh)
CO[C@H]1CN(C)C(=O)c2cc(NS(=O)(=O)c3ccccc3)ccc2OC[C@@H](C)N(Cc2cccnc2)C[C@@H]1C	none (no result: HSF-1 act, MITF act, Wnt bcat act, HSF1 inhib)
CCc1ccc(NC(=O)C2C3/C=C\CCCCC32)cc1 (stereo not given)	MITF act 94, esBAF inh 61 (no result: HSF-1 act, Wnt bcat act)
CCCSc1nc(N)nc(-c2cccs2)c1C#N	esBAF inh 47.7 (no result: Wnt bcat act)
Cc1ccc(OCc2ccc(C(=O)Nc3nccs3)o2)cc1	HSF-1 act 60.3 (no result: MITF act, Wnt bcat act)
COc1ccccc1CNC(=O)c1ccc(NS(=O)(=O)c2cccs2)cc1	HSF-1 act 64 (no result: esBAF inh)
C[C@H](CO)N1C[C@H](C)[C@H](CN(C)S(C)(=O)=O)Oc2c(NC(=O)Nc3ccc(F)cc3)cccc2C1=O	none (no result: HSF-1 act, MITF act, Wnt bcat act, HSF1 inhib)
COc1cc2c(cc1OC)/C(=C/C(=O)c1ccc(C)cc1)NCC2	HSF1 inhib -80
CN(C)C(=O)c1ccc(-c2ccc([C@@H]3[C@@H](CO)N(C(=O)Cc4ccccn4)[C@H]3C#N)cc2)cc1	none (no result: HSF-1 act, MITF act, Wnt bcat act, HSF1 inhib)
C[C@@H]1CN([C@@H](C)CO)C(=O)c2cccc(NS(=O)(=O)c3cccs3)c2O[C@@H]1CN(C)C(=O)NC1CCCCC1	none (no result: HSF-1 act, MITF act, Wnt bcat act, HSF1 inhib)
CCCC(=O)Nc1ccc(NC(=O)c2ccco2)c(OC)c1	MITF act 88, esBAF inh 63
CCOc1cccc(C(=O)NC(=S)Nc2ccc3c(c2)OCCO3)c1	MITF act 103, esBAF inh inconclusive
COc1cc(SC)ccc1C(=O)Nc1nc(C)cc(C)n1	none (no result: MITF act)
CNC[C@@H]1OCCCC[C@@H](C)Oc2ccc(NC(=O)Cc3ccccc3)cc2C(=O)N([C@@H](C)CO)C[C@H]1C	none (no result: HSF-1 act, MITF act, Wnt bcat act, HSF1 inhib)
NC(=O)c1c(NC(=O)c2cccs2)sc2c1CCCCCC2	MITF act 118, esBAF inh 105 (no result: Wnt bcat act)
CNC[C@H]1Oc2ccc(NS(=O)(=O)c3ccc(Cl)cc3)cc2C(=O)N([C@@H](C)CO)C[C@H]1C	none (no result: HSF-1 act, MITF act, Wnt bcat act, HSF1 inhib)
C[C@@H]1CCCCO[C@@H](CN(C)C(=O)CCCN(C)C)[C@@H](C)CN([C@@H](C)CO)C(=O)c2cc(NC(=O)c3ccccc3)ccc2O1	none (no result: HSF-1 act, MITF act, Wnt bcat act, HSF1 inhib)
O=C(Nc1sc2c(c1C(=O)O)CCCC2)c1cccc(Cl)c1	esBAF inh 73
O=C(c1ccncc1)c1ccc(NC(=O)c2cccs2)cc1	none
N#C/C(=C/c1ccccc1[N+](=O)[O-])c1nc(C2CC2)cs1	HSF-1 act 101 (no result: esBAF inh)
COc1cccc(S(=O)(=O)N[C@H]2C=C[C@@H](CC(=O)NCc3ccc(F)cc3)O[C@H]2CO)c1	none (no result: HSF-1 act, MITF act, Wnt bcat act, HSF1 inhib)
Clc1c(CSc2nc3ccccc3o2)nc2sccn12	HSF-1 act 103 (no result: Wnt bcat act)
Cc1[nH]n(-c2ccccc2)c(=O)c1N=Nc1ccc(F)cc1	none
O=C(COC(=O)C12CC3CC(CC(O)(C3)C1)C2)Nc1ccc(Br)cc1F	MITF act 129, Wnt bcat act inconclusive (no result: HSF-1 act, HSF1 inhib)
O=C(NCCc1ccccc1)[C@@H]1[C@@H](CO)[C@@H]2Cn3c(cccc3=O)[C@H]1N2C(=O)C1CCCC1	none (no result: HSF-1 act, MITF act, Wnt bcat act, HSF1 inhib)
C[C@@H]1CN([C@@H](C)CO)C(=O)c2cc(NC(=O)Nc3cccc4ccccc34)ccc2O[C@H]1CN(C)Cc1ccc(C(F)(F)F)cc1	none (no result: HSF-1 act, MITF act, Wnt bcat act, HSF1 inhib)
C=CCNC(=S)NNc1nc2c(c(=O)[nH]1)C1(CCCC1)Cc1ccccc1-2	Wnt bcat act 52 (no result: esBAF inh)
Cc1csc(NC(=O)CSc2nc3ccccc3c3c2CCCC3)n1	HSF-1 act 58 (no result: esBAF inh)
O=C(Nc1cc2c(cc1Cl)OCCCO2)c1ccccc1	esBAF inh 57
Cc1ccc(NC(=O)c2nnn(-c3ccc4c(c3)OCCO4)c2N)cc1	MITF act 99, esBAF inh 70
CCCC(=O)Nc1ccc2c(c1)C(=O)N(C)C[C@@H](OC)[C@@H](C)CN(Cc1nccs1)[C@H](C)CO2	none (no result: HSF-1 act, MITF act, Wnt bcat act, HSF1 inhib)
Cn1cnc(S(=O)(=O)N[C@@H]2C=C[C@@H](CC(=O)N3CCN(c4ccccc4)CC3)O[C@@H]2CO)c1	none (no result: HSF-1 act, MITF act, Wnt bcat act, HSF1 inhib)
CC(C)(C)CC(=O)NCCc1csc(-c2ccccc2)n1	HSF-1 act 63 (no result: esBAF inh)
Cc1cc(C(=O)Nc2ccc(OCc3ccccc3)cc2)c(C)o1	esBAF inh 44
O=C(C[C@@H]1C[C@H]2c3cc(NC(=O)NC4CCCC4)ccc3O[C@H]2[C@@H](CO)O1)NCC1CC1	none (no result: HSF-1 act, MITF act, Wnt bcat act, HSF1 inhib)
Cc1ccc(-n2nc3c(=O)n(C(C)C(=O)NCc4ccco4)nc(C)c3c2C)cc1 (stereo not given)	none
CC(C)NC(=O)Nc1ccc2c(c1)C(=O)N([C@@H](C)CO)C[C@@H](C)[C@H](CN(C)Cc1ccc3c(c1)OCO3)OCCCC[C@H](C)O2	none (no result: HSF-1 act, MITF act, Wnt bcat act, HSF1 inhib)
O=C(/C=C/c1ccc2c(c1)OCO2)c1ccccn1	HSF-1 act 60.2, esBAF inh 38.4 (no result: MITF act)
NC(=O)Cc1c[nH]c2cccc(O)c12	Wnt bcat act 36 (no result: MITF act)
CCOc1ccc(-c2noc(-c3ccncc3)n2)cc1OCC	none (no result: MITF act)
O=C(NC(NC(=S)Nc1ccc(Cl)c(Cl)c1)C(Cl)(Cl)Cl)c1ccco1 (stereo not given)	none (no result: Wnt bcat act, esBAF inh)
CC1CCCN(C(=O)C2(NC(=O)Nc3cccc(F)c3)CCCCC2)C1 (stereo not given)	HSF1 inhib -86
CC(C)NC(=O)Nc1ccc2c(c1)CC(=O)N([C@@H](C)CO)C[C@H](C)[C@H](CN(C)CC1CCCCC1)O2	none (no result: HSF-1 act, MITF act, Wnt bcat act, HSF1 inhib)
COc1cccc(CN2CCN(Cc3cccn3-c3cccnc3)CC2CCO)c1 (stereo not given)	HSF-1 act 56 (no result: esBAF inh)
O=C(Nc1cccnc1)c1cc(-c2ccc(Cl)cc2)on1	MITF act 129.4, Wnt bcat act 40.8
O=C(C[C@@H]1CC[C@@H]2[C@H](COC[C@@H](O)CN2C(=O)Nc2ccc(Cl)c(Cl)c2)O1)NCc1ccncc1	none (no result: HSF-1 act, MITF act, Wnt bcat act, HSF1 inhib)
COc1cccc(C(=O)Nc2ccccc2NC(=O)c2cccc(OC)c2)c1	none
O=C(NCc1ccncn1)[C@H]1[C@H](CO)[C@H]2Cn3c(ccc(-c4cccc(F)c4)c3=O)[C@H]2N1CC1CC1	none (no result: HSF-1 act, MITF act, Wnt bcat act, HSF1 inhib)
COc1ccc(-c2csc(N(CC3CCCO3)C(=O)c3ccccc3)n2)cc1 (stereo not given)	none (no result: esBAF inh)
c1ccc2c(c1)ncn2CCCOc1ccc2c(c1)CCC2	Wnt bcat act 38 (no result: MITF act)
COc1ccccc1CNCc1ccc2c(c1)OCO2	none (no result: HSF-1 act, MITF act, HSF1 inhib)
COc1ccc(CNC(=O)Nc2cccs2)cc1OC	none (no result: Wnt bcat act)
Cc1ccc(NC(=O)[C@@H](CC(C)C)NC(=O)[C@@H]2Cc3ccccc3CN2)cc1	none
CCc1ccc(NC(=O)c2sc3nc4n(c(=O)c3c2C)CCC4)cc1	esBAF inh 44
O=C(O)c1ccc(N/N=C/c2cc3c(cc2[N+](=O)[O-])OCO3)cc1	esBAF inh 67
CC(=O)Nc1ccc(N/C=C/C(=O)c2ccc(Cl)cc2)cc1	esBAF inh 59 (no result: MITF act)
COc1ccccc1C(=O)NC(=S)Nc1cccnc1Cl	none
C[C@@H]1CCCCO[C@H](CN(C)C(=O)CCCN(C)C)[C@H](C)CN([C@@H](C)CO)C(=O)c2cc(NC(=O)Nc3ccc(F)cc3)ccc2O1	none (no result: HSF-1 act, MITF act, Wnt bcat act, HSF1 inhib)
COc1ccc(CNC(=O)c2ccc(CS(=O)(=O)c3ccc(Br)cc3)o2)cc1	HSF1 inhib -68 (no result: MITF act)
Cc1cc(C)c(S(=O)(=O)N2CCC(C(=O)NCc3ccco3)CC2)c(C)c1	HSF-1 act 54 (no result: MITF act, Wnt bcat act)
